Source: the supplement of paper PMC10849652
Targets with a hit are over-represented here; the source holds about 7,900 in all. About 0.6% of all pairs of compound and target were hits.

Chain of UniProt P07711 (P07711 whole entry, looked up): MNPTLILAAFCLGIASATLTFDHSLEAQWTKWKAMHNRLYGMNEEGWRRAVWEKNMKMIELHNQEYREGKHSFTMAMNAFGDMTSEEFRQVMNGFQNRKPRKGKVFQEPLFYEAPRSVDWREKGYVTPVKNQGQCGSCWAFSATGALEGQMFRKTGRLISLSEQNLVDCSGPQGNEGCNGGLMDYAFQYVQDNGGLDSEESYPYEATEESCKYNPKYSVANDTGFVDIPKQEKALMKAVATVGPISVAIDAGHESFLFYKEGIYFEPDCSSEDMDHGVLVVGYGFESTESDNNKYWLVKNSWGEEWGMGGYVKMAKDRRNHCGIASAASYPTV
Chain of UniProt Q15075 (Q15075 whole entry, looked up): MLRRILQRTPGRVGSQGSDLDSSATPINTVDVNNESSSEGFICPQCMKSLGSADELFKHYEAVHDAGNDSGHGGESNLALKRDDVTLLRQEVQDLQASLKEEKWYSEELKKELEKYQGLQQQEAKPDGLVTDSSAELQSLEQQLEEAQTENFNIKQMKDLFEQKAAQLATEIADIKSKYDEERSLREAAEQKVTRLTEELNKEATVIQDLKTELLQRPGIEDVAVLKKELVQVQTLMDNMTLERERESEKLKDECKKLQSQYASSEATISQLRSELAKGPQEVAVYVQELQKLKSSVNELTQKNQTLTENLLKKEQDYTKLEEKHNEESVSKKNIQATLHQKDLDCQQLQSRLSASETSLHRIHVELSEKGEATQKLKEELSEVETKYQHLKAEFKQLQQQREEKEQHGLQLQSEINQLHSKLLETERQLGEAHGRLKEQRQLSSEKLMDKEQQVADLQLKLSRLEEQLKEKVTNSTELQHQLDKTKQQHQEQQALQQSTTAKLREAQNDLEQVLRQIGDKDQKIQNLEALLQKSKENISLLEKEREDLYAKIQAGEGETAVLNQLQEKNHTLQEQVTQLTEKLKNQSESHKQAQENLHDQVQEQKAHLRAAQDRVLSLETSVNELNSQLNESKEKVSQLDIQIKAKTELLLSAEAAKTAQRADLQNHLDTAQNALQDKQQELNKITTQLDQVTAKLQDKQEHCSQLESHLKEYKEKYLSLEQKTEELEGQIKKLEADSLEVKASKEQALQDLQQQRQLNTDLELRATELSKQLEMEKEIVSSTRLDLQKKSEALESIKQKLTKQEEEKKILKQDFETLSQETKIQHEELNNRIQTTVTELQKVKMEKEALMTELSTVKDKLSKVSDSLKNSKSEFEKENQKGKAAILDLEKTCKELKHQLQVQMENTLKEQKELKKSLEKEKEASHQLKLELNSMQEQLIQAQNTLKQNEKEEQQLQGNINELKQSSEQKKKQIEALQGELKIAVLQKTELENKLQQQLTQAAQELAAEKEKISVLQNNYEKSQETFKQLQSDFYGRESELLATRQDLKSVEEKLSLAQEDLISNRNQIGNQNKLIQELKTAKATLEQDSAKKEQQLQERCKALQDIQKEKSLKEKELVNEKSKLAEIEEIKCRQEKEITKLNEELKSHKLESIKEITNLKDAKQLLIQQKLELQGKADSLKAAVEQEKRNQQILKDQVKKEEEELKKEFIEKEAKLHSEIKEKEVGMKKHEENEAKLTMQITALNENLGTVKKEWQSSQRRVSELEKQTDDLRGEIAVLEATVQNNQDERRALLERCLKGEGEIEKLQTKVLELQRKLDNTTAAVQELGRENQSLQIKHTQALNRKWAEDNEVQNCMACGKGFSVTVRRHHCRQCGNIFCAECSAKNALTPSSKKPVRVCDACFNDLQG
Chain of UniProt Q96E09 (Q96E09 whole entry, looked up): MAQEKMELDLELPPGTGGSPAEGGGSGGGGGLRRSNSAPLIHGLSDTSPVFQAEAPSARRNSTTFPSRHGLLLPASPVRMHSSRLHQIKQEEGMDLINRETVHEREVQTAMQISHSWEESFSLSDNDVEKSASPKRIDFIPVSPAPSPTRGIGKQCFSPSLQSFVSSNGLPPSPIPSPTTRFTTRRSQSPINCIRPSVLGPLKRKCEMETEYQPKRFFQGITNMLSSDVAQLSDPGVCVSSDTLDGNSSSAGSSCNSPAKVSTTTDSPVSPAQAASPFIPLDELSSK
Chain of UniProt Q9H773 (Q9H773 whole entry, looked up): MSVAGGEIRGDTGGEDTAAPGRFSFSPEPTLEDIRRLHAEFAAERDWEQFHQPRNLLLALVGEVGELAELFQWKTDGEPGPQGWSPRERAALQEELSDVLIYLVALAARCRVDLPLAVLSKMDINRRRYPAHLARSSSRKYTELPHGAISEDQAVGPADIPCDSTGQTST
Chain of UniProt P29692 (P29692 whole entry, looked up): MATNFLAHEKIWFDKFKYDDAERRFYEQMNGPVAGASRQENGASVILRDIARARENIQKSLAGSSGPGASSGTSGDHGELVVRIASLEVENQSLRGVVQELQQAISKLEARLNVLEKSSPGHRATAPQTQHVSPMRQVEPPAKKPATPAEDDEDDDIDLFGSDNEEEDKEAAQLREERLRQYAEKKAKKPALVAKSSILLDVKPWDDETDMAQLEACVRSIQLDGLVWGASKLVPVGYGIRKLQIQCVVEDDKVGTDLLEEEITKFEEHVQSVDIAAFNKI
Chain of UniProt Q9NX74 (Q9NX74 whole entry, looked up): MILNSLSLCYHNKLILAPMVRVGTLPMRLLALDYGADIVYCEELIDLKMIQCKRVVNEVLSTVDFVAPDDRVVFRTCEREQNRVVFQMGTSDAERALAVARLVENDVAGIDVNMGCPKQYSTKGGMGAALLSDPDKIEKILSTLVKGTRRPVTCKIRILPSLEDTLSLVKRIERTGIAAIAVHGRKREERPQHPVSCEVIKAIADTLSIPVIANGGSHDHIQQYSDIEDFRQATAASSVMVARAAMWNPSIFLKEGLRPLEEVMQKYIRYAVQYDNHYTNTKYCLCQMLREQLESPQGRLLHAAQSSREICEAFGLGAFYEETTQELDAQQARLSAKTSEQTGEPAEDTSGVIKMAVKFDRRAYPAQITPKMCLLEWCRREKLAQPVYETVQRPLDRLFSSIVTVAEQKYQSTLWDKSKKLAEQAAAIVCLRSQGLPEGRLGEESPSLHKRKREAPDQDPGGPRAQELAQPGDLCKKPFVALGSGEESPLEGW
Chain of UniProt O60573 (O60573 whole entry, looked up): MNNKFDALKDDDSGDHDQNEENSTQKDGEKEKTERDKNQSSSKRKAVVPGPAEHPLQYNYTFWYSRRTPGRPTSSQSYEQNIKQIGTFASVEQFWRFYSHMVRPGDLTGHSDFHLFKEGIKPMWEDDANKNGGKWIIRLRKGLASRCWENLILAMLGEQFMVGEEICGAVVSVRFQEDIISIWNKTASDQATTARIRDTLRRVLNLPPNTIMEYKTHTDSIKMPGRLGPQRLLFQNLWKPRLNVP
Chain of UniProt Q96F86 (Q96F86 whole entry, looked up): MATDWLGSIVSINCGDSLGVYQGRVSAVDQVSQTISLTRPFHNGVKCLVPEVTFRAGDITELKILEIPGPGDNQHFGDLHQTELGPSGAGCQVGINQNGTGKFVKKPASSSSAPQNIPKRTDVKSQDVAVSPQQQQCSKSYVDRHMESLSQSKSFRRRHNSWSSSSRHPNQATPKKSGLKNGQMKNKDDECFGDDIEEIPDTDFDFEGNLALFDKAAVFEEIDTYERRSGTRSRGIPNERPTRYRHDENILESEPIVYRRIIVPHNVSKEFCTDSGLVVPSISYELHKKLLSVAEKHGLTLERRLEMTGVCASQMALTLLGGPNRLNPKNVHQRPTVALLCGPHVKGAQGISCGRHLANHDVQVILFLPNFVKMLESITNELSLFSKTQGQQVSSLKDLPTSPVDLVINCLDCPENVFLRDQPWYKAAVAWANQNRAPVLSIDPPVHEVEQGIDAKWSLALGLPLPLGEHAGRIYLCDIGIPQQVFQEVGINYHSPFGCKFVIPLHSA
Chain of UniProt Q96GE9 (Q96GE9 whole entry, looked up): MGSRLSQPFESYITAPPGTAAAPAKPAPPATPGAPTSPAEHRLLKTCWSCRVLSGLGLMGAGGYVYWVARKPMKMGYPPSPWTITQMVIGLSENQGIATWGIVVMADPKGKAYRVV
Chain of UniProt O75822 (O75822 whole entry, looked up): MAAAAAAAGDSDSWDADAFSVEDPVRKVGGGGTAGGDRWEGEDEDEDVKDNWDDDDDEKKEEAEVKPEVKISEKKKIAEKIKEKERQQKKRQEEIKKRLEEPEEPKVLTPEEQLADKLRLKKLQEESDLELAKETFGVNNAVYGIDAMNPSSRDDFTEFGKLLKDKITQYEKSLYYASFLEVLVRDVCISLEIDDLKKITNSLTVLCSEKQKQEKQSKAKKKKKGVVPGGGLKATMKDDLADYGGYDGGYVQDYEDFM
Chain of UniProt Q5QJE6 (Q5QJE6 whole entry, looked up): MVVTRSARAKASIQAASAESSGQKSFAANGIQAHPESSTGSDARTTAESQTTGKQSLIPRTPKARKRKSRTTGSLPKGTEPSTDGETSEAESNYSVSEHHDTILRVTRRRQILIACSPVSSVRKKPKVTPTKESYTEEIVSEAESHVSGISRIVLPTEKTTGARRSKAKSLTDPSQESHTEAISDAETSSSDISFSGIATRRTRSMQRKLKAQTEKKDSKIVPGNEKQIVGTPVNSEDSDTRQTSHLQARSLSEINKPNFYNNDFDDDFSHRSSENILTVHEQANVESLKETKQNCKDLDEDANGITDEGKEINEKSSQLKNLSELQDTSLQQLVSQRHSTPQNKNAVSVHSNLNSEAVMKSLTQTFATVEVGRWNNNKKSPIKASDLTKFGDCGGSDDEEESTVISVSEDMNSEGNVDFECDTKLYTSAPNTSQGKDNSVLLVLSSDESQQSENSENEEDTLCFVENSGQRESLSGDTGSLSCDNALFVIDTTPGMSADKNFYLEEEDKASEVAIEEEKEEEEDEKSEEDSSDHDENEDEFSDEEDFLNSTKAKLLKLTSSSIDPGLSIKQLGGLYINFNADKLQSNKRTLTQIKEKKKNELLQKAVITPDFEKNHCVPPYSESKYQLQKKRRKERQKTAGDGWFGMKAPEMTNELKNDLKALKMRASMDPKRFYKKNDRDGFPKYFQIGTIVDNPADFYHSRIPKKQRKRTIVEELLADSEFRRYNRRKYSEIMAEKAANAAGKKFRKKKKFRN

These targets were tested with CC1=C(C(CC(=O)N1)C2=CC=C(C=C2)C(F)(F)F)C(=O)NC3=C(C=C4C(=C3)C=NN4)F (assay: log2 fold change, soluble protein after heating vs DMSO (PISA); higher = thermal stabilisation; K562 cells, 10 uM, 30 min; active = over 0.2 and 3.5 SD of the protein, either way, in both replicates (recomputed)).
How it was run: (§1)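 Quantification of soluble protein used TMTpro 16plex LC-MS/MS, with channel sums equalised. Samples were the supernatant after 21,000xg for 90 min of pooled aliquots from K562 cells (2×10^6 cells/mL) treated with 10 μM compound for 30 min, heated for 3 min over 48°C-58°C, and extracted in PBS with 0.5% NP-40 at 4°C. Values, from duplicates, describe thermal stability against control samples on a log2 fold-change scale.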
With EOGT (UniProt Q5NDL2) the log2 fold change was 0.002 (inactive). With CUEDC2 (UniProt Q9H467) the log2 fold change was -0.015 (inactive). For DDX5 (UniProt P17844), the log2 fold change was -0.067 (inactive). In the case of EIF4E2 (UniProt O60573), the log2 fold change was 0.056 (inactive). With ERLIN1 (UniProt O75477) the log2 fold change was 0.012 (inactive). For EEF1AKNMT (UniProt Q8N6R0), the log2 fold change was -0.029 (inactive). EIF4A1 (UniProt P60842) was tested, and the log2 fold change was -0.011 (inactive). With DCTPP1 (UniProt Q9H773) the log2 fold change was 0.061 (inactive). For DNAJB12 (UniProt Q9NXW2), the log2 fold change was 0.05 (inactive). In the case of DDX4 (UniProt Q9NQI0), the log2 fold change was 0.03 (inactive). EXOC2 (UniProt Q96KP1) was tested, and the log2 fold change was -0.216 (inactive). With DMAC1 (UniProt Q96GE9) the log2 fold change was 0.063 (inactive). In the case of EEA1 (UniProt Q15075), the log2 fold change was 0.001 (inactive). With DDX46 (UniProt Q7L014) the log2 fold change was -0.107 (inactive). For CYP51A1 (UniProt Q16850), the log2 fold change was -0.013 (inactive). For DCTN1 isoform 4 (UniProt Q14203), the log2 fold change was -0.002 (inactive). In the case of CWC27 (UniProt Q6UX04), the log2 fold change was -0.045 (inactive). DNAJC19 (UniProt Q96DA6) was tested, and the log2 fold change was 0.016 (inactive). DUS2 (UniProt Q9NX74) was tested, and the log2 fold change was 0.035 (inactive). For ECH1 (UniProt Q13011), the log2 fold change was 0.086 (inactive). For DBT (UniProt P11182), the log2 fold change was 0.015 (inactive). FAAP100 (UniProt Q0VG06) was tested, and the log2 fold change was -0.097 (inactive). In the case of FAM207A (UniProt Q9NSI2), the log2 fold change was 0.005 (inactive). With EEF1D isoform 2 (UniProt P29692) the log2 fold change was 0.002 (inactive). DNAH11 (UniProt Q96DT5) was tested, and the log2 fold change was -0.012 (inactive). With DAB2 (UniProt P98082) the log2 fold change was -0.031 (inactive). DYNC1LI2 (UniProt O43237) was tested, and the log2 fold change was 0.007 (inactive). For DNAJC7 (UniProt Q99615), the log2 fold change was -0.003 (inactive). DLD (UniProt P09622) was tested, and the log2 fold change was 0.014 (inactive). In the case of DCAF10 (UniProt Q5QP82), the log2 fold change was 0.061 (inactive). DCAF6 isoform 3 (UniProt Q58WW2) was tested, and the log2 fold change was 0.015 (inactive). In the case of FAM122A (UniProt Q96E09), the log2 fold change was 0.007 (inactive). With FAM83D (UniProt Q9H4H8) the log2 fold change was -0.049 (inactive). With DNAJB1 (UniProt P25685) the log2 fold change was -0.004 (inactive). In the case of DNTTIP2 (UniProt Q5QJE6), the log2 fold change was -0.017 (inactive). CTSL (UniProt P07711) was tested, and the log2 fold change was -0.01 (inactive). CTSV (UniProt O60911) was tested, and the log2 fold change was -0.054 (inactive). EDC3 (UniProt Q96F86) was tested, and the log2 fold change was 0.039 (inactive). In the case of EIF3J (UniProt O75822), the log2 fold change was -0.019 (inactive).

Each target was assayed with CC1=C(C2=C(C=C1)C(=O)C3=CC=CC=C3N2CCCN)C in the same assay as above.
How it was run: as §1
In the case of EOGT (UniProt Q5NDL2), the log2 fold change was 0.003 (inactive). In the case of CUEDC2 (UniProt Q9H467), the log2 fold change was -0.159 (inactive). DDX5 (UniProt P17844) was tested, and the log2 fold change was 0.072 (inactive). With EIF4E2 (UniProt O60573) the log2 fold change was 0.116 (inactive). ERLIN1 (UniProt O75477) was tested, and the log2 fold change was 0.068 (inactive). For EEF1AKNMT (UniProt Q8N6R0), the log2 fold change was 0.13 (inactive). With EIF4A1 (UniProt P60842) the log2 fold change was 0.017 (inactive). DCTPP1 (UniProt Q9H773) was tested, and the log2 fold change was 0.165 (inactive). For DNAJB12 (UniProt Q9NXW2), the log2 fold change was 0.022 (inactive). With DDX4 (UniProt Q9NQI0) the log2 fold change was 0.033 (inactive). EXOC2 (UniProt Q96KP1) was tested, and the log2 fold change was 0.007 (inactive). For DMAC1 (UniProt Q96GE9), the log2 fold change was -0.013 (inactive). In the case of EEA1 (UniProt Q15075), the log2 fold change was -0.004 (inactive). DDX46 (UniProt Q7L014) was tested, and the log2 fold change was 0.152 (inactive). With CYP51A1 (UniProt Q16850) the log2 fold change was -0.006 (inactive). DCTN1 isoform 4 (UniProt Q14203) was tested, and the log2 fold change was 0.019 (inactive). CWC27 (UniProt Q6UX04) was tested, and the log2 fold change was 0.199 (inactive). With DNAJC19 (UniProt Q96DA6) the log2 fold change was 0.023 (inactive). DUS2 (UniProt Q9NX74) was tested, and the log2 fold change was -0.1 (inactive). In the case of ECH1 (UniProt Q13011), the log2 fold change was 0.076 (inactive). DBT (UniProt P11182) was tested, and the log2 fold change was 0.352 (active). In the case of FAAP100 (UniProt Q0VG06), the log2 fold change was 0.055 (inactive). With FAM207A (UniProt Q9NSI2) the log2 fold change was 0.038 (inactive). For EEF1D isoform 2 (UniProt P29692), the log2 fold change was 0.039 (inactive). With DNAH11 (UniProt Q96DT5) the log2 fold change was -0.137 (inactive). With DAB2 (UniProt P98082) the log2 fold change was -0.075 (inactive). DYNC1LI2 (UniProt O43237) was tested, and the log2 fold change was 0.094 (inactive). DNAJC7 (UniProt Q99615) was tested, and the log2 fold change was 0.04 (inactive). In the case of DLD (UniProt P09622), the log2 fold change was -0.008 (inactive). DCAF10 (UniProt Q5QP82) was tested, and the log2 fold change was 0.01 (inactive). For DCAF6 isoform 3 (UniProt Q58WW2), the log2 fold change was -0.034 (inactive). For FAM122A (UniProt Q96E09), the log2 fold change was -0.117 (inactive). FAM83D (UniProt Q9H4H8) was tested, and the log2 fold change was 0.1 (inactive). For DNAJB1 (UniProt P25685), the log2 fold change was 0.022 (inactive). For DNTTIP2 (UniProt Q5QJE6), the log2 fold change was -0.975 (active). For CTSL (UniProt P07711), the log2 fold change was -0.031 (inactive). For CTSV (UniProt O60911), the log2 fold change was 0.125 (inactive). In the case of EDC3 (UniProt Q96F86), the log2 fold change was -0.049 (inactive). EIF3J (UniProt O75822) was tested, and the log2 fold change was -0.025 (inactive).
